{"source": "PubChem BioAssay (EPA / NIEHS)", "note": "Records with an inconclusive call do not appear. Active and inactive are the calls of the source. The calls were made as follows: active = hit-call score of the fitted dose curve at least 0.9, where 1 is the maximum; inconclusive = response in the unintended direction; inactive = score below 0.9."}
{"test": "ATG_XTT_Cytotoxicity: Cytotoxicity Assessment in the Attagene TRANS-FACTORIAL HepG2 Assay (AID 2283584)", "method_in_brief": "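HepG2 cells transiently transfected with GAL4-UAS multiple reporter units, dosed 24 h; cytotoxicity read by XTT as loss of signal versus DMSO baseline.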"}
{"smiles": "Cl/C=C/Cl", "outcome": "inactive"}
{"smiles": "Clc1ccc(COC(Cn2ccnc2)c2ccc(Cl)cc2Cl)cc1", "note": "(stereo not given)", "outcome": "inactive"}
{"smiles": "CC(=[OH+])/C=C(/C)[O-].CC(=[OH+])/C=C(/C)[O-].CC(=[OH+])/C=C(/C)[O-].[Al]", "outcome": "inactive"}
{"smiles": "CC(C)c1cccc(C(C)C)c1O", "outcome": "inactive"}
{"smiles": "CC(=[OH+])/C=C(/C)[O-].CC(=[OH+])/C=C(/C)[O-].CC(=[OH+])/C=C(/C)[O-].[Fe]", "outcome": "inactive"}
{"smiles": "CCCCCCCCCl", "outcome": "inactive"}
{"smiles": "CC(=O)C=C(C)C", "outcome": "inactive"}
{"smiles": "Clc1nc(Cl)nc(Cl)n1", "outcome": "inactive"}
{"smiles": "CC1CN1P(=O)(N1CC1C)N1CC1C", "note": "(stereo not given)", "outcome": "inactive"}
{"smiles": "Cc1cc(Cl)ccc1O[C@H](C)C(=O)O", "outcome": "inactive"}
{"smiles": "COP(=O)(OC)O/C(=C\\Cl)c1cc(Cl)c(Cl)cc1Cl", "outcome": "inactive"}
{"smiles": "O=[N+]([O-])c1c(Cl)c(Cl)cc(Cl)c1Cl", "outcome": "inactive"}
{"smiles": "O=C(O)Cc1ccccc1", "outcome": "inactive"}
{"smiles": "ClC1=C(Cl)[C@]2(Cl)[C@@H]3[C@@H](Cl)[C@@H](Cl)C[C@@H]3[C@@]1(Cl)C2(Cl)Cl", "outcome": "inactive"}
{"smiles": "Nc1ccc(Cl)cc1C(=O)c1ccccc1", "outcome": "inactive"}
{"smiles": "CNC(=O)O/N=C/C(C)(C)S(C)=O", "note": "(stereo not given)", "outcome": "inactive"}
{"smiles": "O=C1C(Cl)=C(Cl)C(=O)c2ccccc21", "outcome": "inactive"}
{"smiles": "Cc1ccccc1C(=O)Nc1cccc(OC(C)C)c1", "outcome": "inactive"}
{"smiles": "COc1ccc(OC)c(C=O)c1", "outcome": "inactive"}
{"smiles": "Nc1cccc(Cl)c1", "outcome": "inactive"}
{"smiles": "CN(CCCC(=O)c1cccnc1)N=O", "outcome": "inactive"}
{"smiles": "COc1cccc(C=O)c1", "outcome": "inactive"}
{"smiles": "Nc1ncc([N+](=O)[O-])s1", "outcome": "inactive"}
{"smiles": "CCN(CC)C(=O)Cl", "outcome": "inactive"}
{"smiles": "CCOP(=S)(OCC)SCCS(=O)(=O)CC", "outcome": "inactive"}
